# Laboratory results published in PubChem BioAssay AID1159580 (chemical genetic matrix, 2015).
# Several values for one entry are separate records, joined by “and”; a condition that tells them apart may be missing. Equal values may be shown once. Out of some 5,500 compounds screened, about 2,000 (36%) were called active. Another 18% or so got no clear call; they are omitted. Some of the results follow. Unmarked numbers belong to inactive results. No stated cut-off is given here; in the data, active means normalized growth mostly below about 0.91 (no sharp cut-off); inconclusive means no clear call, values can overlap the other calls; inactive means mostly above about 0.92.
# Assay: chemical genetic growth profiling, strain panel (AID 1159580);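 further: tested at 20 µM; growth read once vehicle control cultures reached saturation at 30 °C; 1 = growth at the plate median or of vehicle wells; lower values mean less growth of the strain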
# Conditions: growth OD
smiles,measurement,setting,value
CN1C(C(=O)Nc2ccccn2)=C(O)c2ccccc2S1(=O)=O,normalized growth,"S. cerevisiae deletion strains, locus YKL009W, strain mrt4, active compounds read low",0.963
same,normalized growth,"S. cerevisiae deletion strains, locus YKL068W, active compounds read low",0.925 (active)
same,normalized growth,"S. cerevisiae deletion strains, locus YKL085W, strain MDH1 (second series), active compounds read low",0.935
same,normalized growth,"S. cerevisiae deletion strains, locus YKL085W, strain MDH1, active compounds read low",0.935
same,normalized growth,"S. cerevisiae deletion strains, locus YKL160W, strain elf1, active compounds read low",0.933
same,normalized growth,"S. cerevisiae deletion strains, locus YKL190W, strain CNB1, active compounds read low",1.01
same,normalized growth,"S. cerevisiae deletion strains, locus YKR001C, strain vps1, active compounds read low",0.969
same,normalized growth,"S. cerevisiae deletion strains, locus YKR026C, strain gcn3, active compounds read low",0.958
same,normalized growth,"S. cerevisiae deletion strains, locus YKR091W, strain srl3, active compounds read low",0.968
same,normalized growth,"S. cerevisiae deletion strains, locus YLL001W, strain dnm1, active compounds read low",0.963
same,normalized growth,"S. cerevisiae deletion strains, locus YLL026W, active compounds read low",0.93 (active)
same,normalized growth,"S. cerevisiae deletion strains, locus YLL041C, strain sdh2, active compounds read low",0.953
same,normalized growth,"S. cerevisiae deletion strains, locus YLR027C, strain aat2, active compounds read low",0.932
same,normalized growth,"S. cerevisiae deletion strains, locus YLR039C, strain RIC1, active compounds read low",0.984
same,normalized growth,"S. cerevisiae deletion strains, locus YLR058C, strain SHM2, active compounds read low",0.982
same,normalized growth,"S. cerevisiae deletion strains, locus YLR102C, strain apc9, active compounds read low",0.946
same,normalized growth,"S. cerevisiae deletion strains, locus YLR113W, strain HOG1, active compounds read low",0.934
same,normalized growth,"S. cerevisiae deletion strains, locus YLR221C, strain rsa3, active compounds read low",0.925
same,normalized growth,"S. cerevisiae deletion strains, locus YLR258W, strain gsy2, active compounds read low",0.95
same,normalized growth,"S. cerevisiae deletion strains, locus YLR262C, strain YPT6 (second series), active compounds read low",0.919
same,normalized growth,"S. cerevisiae deletion strains, locus YLR262C, strain YPT6, active compounds read low",0.998
same,normalized growth,"S. cerevisiae deletion strains, locus YLR268W, strain sec22, active compounds read low",0.921
same,normalized growth,"S. cerevisiae deletion strains, locus YLR320W, strain mms22, active compounds read low",0.881
same,normalized growth,"S. cerevisiae deletion strains, locus YLR330W, strain CHS5, active compounds read low",0.967
same,normalized growth,"S. cerevisiae deletion strains, locus YLR342W, strain FKS1 (second series), active compounds read low",0.94
same,normalized growth,"S. cerevisiae deletion strains, locus YLR342W, strain FKS1, active compounds read low",0.931
same,normalized growth,"S. cerevisiae deletion strains, locus YLR357W, strain rsc2, active compounds read low",1
same,normalized growth,"S. cerevisiae deletion strains, locus YLR370C, strain arc18, active compounds read low",0.985
same,normalized growth,"S. cerevisiae deletion strains, locus YLR371W, strain rom2, active compounds read low",0.95
same,normalized growth,"S. cerevisiae deletion strains, locus YLR384C, strain iki3, active compounds read low",0.961
same,normalized growth,"S. cerevisiae deletion strains, locus YLR418C, strain cdc73, active compounds read low",0.905
same,normalized growth,"S. cerevisiae deletion strains, locus YML016C, strain PPZ1, active compounds read low",0.965
same,normalized growth,"S. cerevisiae deletion strains, locus YML032C, strain rad52, active compounds read low",0.954
same,normalized growth,"S. cerevisiae deletion strains, locus YML120C, strain ndi1, active compounds read low",0.95
same,normalized growth,"S. cerevisiae deletion strains, locus YML124C, strain tub3, active compounds read low",0.95
same,normalized growth,"S. cerevisiae deletion strains, locus YMR058W, strain fet3, active compounds read low",0.961
same,normalized growth,"S. cerevisiae deletion strains, locus YMR078C, strain ctf18, active compounds read low",0.926
same,normalized growth,"S. cerevisiae deletion strains, locus YMR125W, strain sto1, active compounds read low",0.985
same,normalized growth,"S. cerevisiae deletion strains, locus YMR129W, active compounds read low",0.935
same,normalized growth,"S. cerevisiae deletion strains, locus YMR205C, strain PFK2, active compounds read low",0.781 (active)
same,normalized growth,"S. cerevisiae deletion strains, locus YMR223W, strain ubp8, active compounds read low",0.97
same,normalized growth,"S. cerevisiae deletion strains, locus YMR231W, strain pep5, active compounds read low",0.97
same,normalized growth,"S. cerevisiae deletion strains, locus YMR263W, strain SAP30, active compounds read low",0.996
same,normalized growth,"S. cerevisiae deletion strains, locus YMR307W, strain GAS1, active compounds read low",0.836 and 1
same,normalized growth,"S. cerevisiae deletion strains, locus YNL067W, strain RPL9B, active compounds read low",1
same,normalized growth,"S. cerevisiae deletion strains, locus YNL071W, strain lat1, active compounds read low",0.786 (active)
same,normalized growth,"S. cerevisiae deletion strains, locus YNL128W, strain TEP1, active compounds read low",1.02
same,normalized growth,"S. cerevisiae deletion strains, locus YNL153C, strain GIM3, active compounds read low",0.984
same,normalized growth,"S. cerevisiae deletion strains, locus YNL175C, strain NOP13, active compounds read low",0.971
same,normalized growth,"S. cerevisiae deletion strains, locus YNL183C, strain NPR1, active compounds read low",0.919
same,normalized growth,"S. cerevisiae deletion strains, locus YNL197C, strain WHI3, active compounds read low",0.97
same,normalized growth,"S. cerevisiae deletion strains, locus YNL209W, strain ssb2, active compounds read low",0.982
same,normalized growth,"S. cerevisiae deletion strains, locus YNL224C, strain SQS1, active compounds read low",0.968
same,normalized growth,"S. cerevisiae deletion strains, locus YNL233W, strain BNI4, active compounds read low",0.993
same,normalized growth,"S. cerevisiae deletion strains, locus YNL248C, strain rpa49, active compounds read low",1.26 [resistant] (active)
same,normalized growth,"S. cerevisiae deletion strains, locus YNL250W, strain rad50, active compounds read low",0.923
same,normalized growth,"S. cerevisiae deletion strains, locus YNL271C, strain bni1, active compounds read low",0.911 (active)
same,normalized growth,"S. cerevisiae deletion strains, locus YNL298W, strain CLA4, active compounds read low",0.935
same,normalized growth,"S. cerevisiae deletion strains, locus YNL307C, strain MCK1, active compounds read low",0.82 (active)
same,normalized growth,"S. cerevisiae deletion strains, locus YNL322C, strain KRE1 (second series), active compounds read low",0.943
same,normalized growth,"S. cerevisiae deletion strains, locus YNL322C, strain KRE1, active compounds read low",0.973 and 1
same,normalized growth,"S. cerevisiae deletion strains, locus YNR049C, strain mso1, active compounds read low",0.964
same,normalized growth,"S. cerevisiae deletion strains, locus YNR052C, strain pop2, active compounds read low",0.965
same,normalized growth,"S. cerevisiae deletion strains, locus YOL006C, strain TOP1, active compounds read low",0.999
same,normalized growth,"S. cerevisiae deletion strains, locus YOL012C, strain htz1",0.613
same,normalized growth,"S. cerevisiae deletion strains, locus YOL147C, strain pex11, active compounds read low",0.944
same,normalized growth,"S. cerevisiae deletion strains, locus YOR001W, strain rrp6, active compounds read low",0.92
same,normalized growth,"S. cerevisiae deletion strains, locus YOR061W, strain CKA2, active compounds read low",0.976
same,normalized growth,"S. cerevisiae deletion strains, locus YOR069W, strain VPS5, active compounds read low",0.966
same,normalized growth,"S. cerevisiae deletion strains, locus YOR070C, strain gyp1, active compounds read low",0.973
same,normalized growth,"S. cerevisiae deletion strains, locus YOR080W, strain dia2, active compounds read low",0.978
same,normalized growth,"S. cerevisiae deletion strains, locus YOR083W, strain WHI5 (second series), active compounds read low",0.99
same,normalized growth,"S. cerevisiae deletion strains, locus YOR083W, strain WHI5, active compounds read low",0.946
same,normalized growth,"S. cerevisiae deletion strains, locus YOR106W, strain vam3, active compounds read low",0.965
same,normalized growth,"S. cerevisiae deletion strains, locus YOR136W, strain idh2, active compounds read low",0.988
same,normalized growth,"S. cerevisiae deletion strains, locus YOR144C, strain elg1, active compounds read low",0.953
same,normalized growth,"S. cerevisiae deletion strains, locus YOR184W, strain ser1, active compounds read low",0.961
same,normalized growth,"S. cerevisiae deletion strains, locus YOR231W, strain MKK1, active compounds read low",0.945
same,normalized growth,"S. cerevisiae deletion strains, locus YOR265W, strain rbl2, active compounds read low",0.967
same,normalized growth,"S. cerevisiae deletion strains, locus YOR270C, strain vph1, active compounds read low",0.954
same,normalized growth,"S. cerevisiae deletion strains, locus YOR290C, strain snf2, active compounds read low",0.971
same,normalized growth,"S. cerevisiae deletion strains, locus YOR316C, strain cot1, active compounds read low",0.95
same,normalized growth,"S. cerevisiae deletion strains, locus YPL051W, strain arl3, active compounds read low",0.961
same,normalized growth,"S. cerevisiae deletion strains, locus YPL055C, strain LGE1, active compounds read low",0.987
same,normalized growth,"S. cerevisiae deletion strains, locus YPL078C, strain atp4, active compounds read low",0.95
same,normalized growth,"S. cerevisiae deletion strains, locus YPL106C, strain sse1, active compounds read low",0.989
same,normalized growth,"S. cerevisiae deletion strains, locus YPL240C, strain hsp82, active compounds read low",0.953
same,normalized growth,"S. cerevisiae deletion strains, locus YPL241C, strain CIN2, active compounds read low",0.967
same,normalized growth,"S. cerevisiae deletion strains, locus YPL256C, strain CLN2, active compounds read low",0.907
same,normalized growth,"S. cerevisiae deletion strains, locus YPR119W, strain clb2, active compounds read low",0.931
same,normalized growth,"S. cerevisiae deletion strains, locus YPR141C, strain kar3, active compounds read low",0.923
same,normalized growth,"S. cerevisiae deletion strains, locus YPR163C, strain tif3, active compounds read low",0.885 (active)
same,normalized growth,"S. cerevisiae deletion strains, locus YPR167C, strain met16, active compounds read low",0.962
same,normalized growth,"S. cerevisiae deletion strains, strain wtn01, active compounds read low",0.961
same,normalized growth,"S. cerevisiae strains, strain wild type, active compounds read low",0.984
